# The sample as a whole holds a higher share of the strongest signals than the screen did.
# Columns and labels:
# Test in all cases: glycan array binding signal (z-score within array); higher = stronger binding
# Details in all cases: glycan notation: IUPAC condensed, linker removed
# [1] = molecular target: Fuc(a1-2)Gal(b1-3)GalNAc(b1-4)[Neu5Ac(a2-3)]Gal(b1-4)Glc
# In short: (§1)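 Columns mapping to the same glycan were averaged after glycan names were converted to IUPAC-condensed notation. The data come from 3228 arrays in the Consortium for Functional Glycomics database, limited to those with an available protein sequence. Binding is reported as a within-array Z-score averaged across arrays of one protein sequence and across linkers.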
# Fuc(a1-2)Gal(b1-3)GlcNAc = molecular target: Fuc(a1-2)Gal(b1-3)GlcNAc
# In short: as §1
# [2] = molecular target: Fuc(a1-2)Gal(b1-3)GlcNAc(b1-2)Man(a1-3)[Fuc(a1-2)Gal(b1-3)GlcNAc(b1-2)Man(a1-6)]Man(b1-4)GlcNAc(b1-4)GlcNAc
# In short: as §1
# [3] = molecular target: Fuc(a1-2)Gal(b1-3)[Fuc(a1-4)]GlcNAc(b1-3)[Fuc(a1-3)[Gal(b1-4)]GlcNAc(b1-6)]Gal(b1-4)Glc
# In short: as §1
# [4] = molecular target: Fuc(a1-2)[Gal(a1-3)]Gal(b1-3)GlcNAc
# In short: as §1
# [5] = molecular target: Fuc(a1-2)[Gal(a1-3)]Gal(b1-4)GlcNAc(b1-2)Man(a1-3)[Fuc(a1-2)[Gal(a1-3)]Gal(b1-4)GlcNAc(b1-2)Man(a1-6)]Man(b1-4)GlcNAc(b1-4)GlcNAc
# In short: as §1
# [6] = molecular target: Fuc(a1-2)[GalNAc(a1-3)]Gal(b1-4)GlcNAc(b1-2)Man
# In short: as §1
# Fuc(b1-3)GlcNAc = molecular target: Fuc(b1-3)GlcNAc
# In short: as §1
# Gal(b1-3)Gal = molecular target: Gal(b1-3)Gal
# In short: as §1
# [7] = molecular target: Gal(b1-3)[Fuc(a1-4)]GlcNAc(b1-2)Man(a1-3)[Gal(b1-3)[Fuc(a1-4)]GlcNAc(b1-2)Man(a1-6)]Man(b1-4)GlcNAc(b1-4)[Fuc(a1-6)]GlcNAc
# In short: as §1
# Gal(b1-4)Gal = molecular target: Gal(b1-4)Gal
# In short: as §1
# Gal(b1-4)Glc6S = molecular target: Gal(b1-4)Glc6S
# In short: as §1
# Gal(b1-4)GlcNAc = molecular target: Gal(b1-4)GlcNAc
# In short: as §1
# [8] = molecular target: Gal(b1-4)GlcNAc(b1-2)Man(a1-6)[Man(a1-3)]Man(b1-4)GlcNAc(b1-4)GlcNAc
# In short: as §1
# [9] = molecular target: Gal(b1-4)GlcNAc(b1-2)[Gal(b1-4)GlcNAc(b1-6)]Man(a1-6)[Gal(b1-4)GlcNAc(b1-2)Man(a1-3)]Man(b1-4)GlcNAc(b1-4)[Fuc(a1-6)]GlcNAc
# In short: as §1
# [10] = molecular target: Gal(b1-4)GlcNAc(b1-3)Gal(b1-4)GlcNAc(b1-3)GalNAc
# In short: as §1
# Gal6P(b1-4)GlcNAc = molecular target: Gal6P(b1-4)GlcNAc
# In short: as §1
# Gal6S(b1-4)Glc6S = molecular target: Gal6S(b1-4)Glc6S
# In short: as §1
# [11] = molecular target: GalNAc(b1-3)Gal(a1-4)Gal(b1-4)GlcNAc
# In short: as §1
# GlcA(b1-6)Gal = molecular target: GlcA(b1-6)Gal
# In short: as §1
# [12] = molecular target: GlcNAc(a1-4)Gal(b1-4)GlcNAc(b1-3)Gal(b1-4)[Fuc(a1-3)]GlcNAc(b1-3)Gal(b1-4)[Fuc(a1-3)]GlcNAc
# In short: as §1
# [13] = molecular target: GlcNAc(b1-2)[GlcNAc(b1-4)]Man(a1-3)[GlcNAc(b1-2)Man(a1-6)]Man(b1-4)GlcNAc(b1-4)GlcNAc
# In short: as §1
# [14] = molecular target: GlcNAc(b1-2)[GlcNAc(b1-4)]Man(a1-3)[GlcNAc(b1-4)][GlcNAc(b1-2)[GlcNAc(b1-6)]Man(a1-6)]Man(b1-4)GlcNAc(b1-4)GlcNAc
# In short: as §1
# [15] = molecular target: GlcNAc(b1-4)GlcNAc(b1-4)GlcNAc
# In short: as §1
# [16] = molecular target: GlcNAc(b1-4)GlcNAc(b1-4)GlcNAc(b1-4)GlcNAc(b1-4)GlcNAc(b1-4)GlcNAc
# In short: as §1
# [17] = molecular target: Man(a1-2)Man(a1-2)Man(a1-3)Man
# In short: as §1
# [18] = molecular target: Man(a1-2)Man(a1-2)Man(a1-6)[Man(a1-3)]Man
# In short: as §1
# Man(a1-2)Man(a1-3)Man = molecular target: Man(a1-2)Man(a1-3)Man
# In short: as §1
# [19] = molecular target: Man(a1-2)Man(a1-3)[Man(a1-2)Man(a1-6)]Man
# In short: as §1
# [20] = molecular target: Man(a1-2)Man(a1-3)[Man(a1-2)Man(a1-6)]Man(a1-6)[Man(a1-2)Man(a1-2)Man(a1-3)]Man
# In short: as §1
binder,measurement,setting,value
Microvirin-2 (Microcystis aeruginosa) (protein) MPNFSHTCSSINYDPDSTILSAECQARDGEWLPTELRLSDHIGNIDGELQFGDQNFQETCQDCHLEFGDGEQSVWLVCTCQTMDGEWKSTQILLDSQIDNNDSQLEIGGSMPNFSHTCSSINYDPDSTILSAECQARDGEWLPTELRLSDHIGNIDGELQFGDQNFQETCQDCHLEFGDGEQSVWLVCTCQTMDGEWKSTQILLDSQIDNNDSQLEIG,glycan array binding signal (z-score),[1],-0.133
same,glycan array binding signal (z-score),Fuc(a1-2)Gal(b1-3)GlcNAc,-0.139
same,glycan array binding signal (z-score),[2],0.021
same,glycan array binding signal (z-score),[3],-0.137
same,glycan array binding signal (z-score),[4],-0.138
same,glycan array binding signal (z-score),[5],-0.113
same,glycan array binding signal (z-score),[6],-0.138
same,glycan array binding signal (z-score),Fuc(b1-3)GlcNAc,-0.137
same,glycan array binding signal (z-score),Gal(b1-3)Gal,-0.144
same,glycan array binding signal (z-score),[7],0.648
same,glycan array binding signal (z-score),Gal(b1-4)Gal,-0.143
same,glycan array binding signal (z-score),Gal(b1-4)Glc6S,-0.134
same,glycan array binding signal (z-score),Gal(b1-4)GlcNAc,-0.131
same,glycan array binding signal (z-score),[8],-0.141
same,glycan array binding signal (z-score),[9],-0.131
same,glycan array binding signal (z-score),[10],0.024
same,glycan array binding signal (z-score),Gal6P(b1-4)GlcNAc,-0.134
same,glycan array binding signal (z-score),Gal6S(b1-4)Glc6S,-0.128
same,glycan array binding signal (z-score),[11],-0.131
same,glycan array binding signal (z-score),GlcA(b1-6)Gal,-0.139
same,glycan array binding signal (z-score),[12],-0.031
same,glycan array binding signal (z-score),[13],-0.139
same,glycan array binding signal (z-score),[14],-0.141
same,glycan array binding signal (z-score),[15],-0.14
same,glycan array binding signal (z-score),[16],-0.135
same,glycan array binding signal (z-score),[17],5.28
same,glycan array binding signal (z-score),[18],9.44
same,glycan array binding signal (z-score),Man(a1-2)Man(a1-3)Man,4.43
same,glycan array binding signal (z-score),[19],7.03
same,glycan array binding signal (z-score),[20],6.69

# Source: the supplement of paper PMC8728848
